According to PubChem BioAssay (NCI):
This is part of a sample that, as a whole, favours compounds with a hit. Of some 83,000 tested, about 20% had one in any assay.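 Growth was measured after 48 h exposure to one concentration of compound in 96-well plates. Values under 10 count as active.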 The source made the active and inactive calls.

Key:
Assay in all cases: NCI-60 one-dose screen, 48 h (100 = growth as untreated, 0 = no growth, -100 = all killed)
Conditions in all cases: 10 µM unless noted
HCT-15 colon = tested on: HCT-15 colon
HT29 colon = tested on: HT29 colon
SNB-19 CNS = tested on: SNB-19 CNS
U251 CNS = tested on: U251 CNS
PC-3 prostate = tested on: PC-3 prostate
SK-MEL-5 melanoma = tested on: SK-MEL-5 melanoma
UACC-62 melanoma = tested on: UACC-62 melanoma
LOX IMVI melanoma = tested on: LOX IMVI melanoma
SK-MEL-28 melanoma = tested on: SK-MEL-28 melanoma
SK-MEL-2 melanoma = tested on: SK-MEL-2 melanoma
SN12C renal = tested on: SN12C renal
UO-31 renal = tested on: UO-31 renal
TK-10 renal = tested on: TK-10 renal
ACHN renal = tested on: ACHN renal
CAKI-1 renal = tested on: CAKI-1 renal
A498 renal = tested on: A498 renal
CCRF-CEM leukemia = tested on: CCRF-CEM leukemia
MOLT-4 leukemia = tested on: MOLT-4 leukemia
EKVX NSCLC = tested on: EKVX NSCLC

Measured: growth

COc1ccc(C2C=C(c3ccc(N)cc3)N=C3SC=CN32)cc1OC (stereo not given)
inactive: HCT-15 colon 101% | HT29 colon 103% | SNB-19 CNS 102% | U251 CNS 98.5% | PC-3 prostate 91.4% | SK-MEL-5 melanoma 103% | UACC-62 melanoma 112% | LOX IMVI melanoma 105% | SK-MEL-28 melanoma 113% | SK-MEL-2 melanoma 108% | SN12C renal 105% | UO-31 renal 82.2% | TK-10 renal 98.1% | ACHN renal 99.9% | CAKI-1 renal 101% | A498 renal 108% | CCRF-CEM leukemia 97.7% | MOLT-4 leukemia 90.6%

COc1ccc(/C=C2\CN(Cc3cn(CCNc4ccnc5cc(Cl)ccc45)nn3)C/C(=C\c3ccc(OC)c(OC)c3)C2=O)cc1OC
inactive: HCT-15 colon 76% | SNB-19 CNS 58.1% | PC-3 prostate 12.1% | SK-MEL-5 melanoma 10.8% | SK-MEL-28 melanoma 21.6% | UO-31 renal 80.5% | ACHN renal 51.4% | CAKI-1 renal 97.4% | A498 renal 32.5%
active: HT29 colon -42.4% | U251 CNS 6.39% | UACC-62 melanoma 7.74% | LOX IMVI melanoma -28.3% | SK-MEL-2 melanoma -19.7% | SN12C renal -0.659% | TK-10 renal 8.71% | CCRF-CEM leukemia 0.689% | MOLT-4 leukemia -3.65%

COc1cc(NC(N)=NCCC(C)(C)c2ccc(C(F)(F)F)cc2)ncc1C#N
inactive: HCT-15 colon 14.6% | SNB-19 CNS 48.4% | PC-3 prostate 25.4% | UACC-62 melanoma 10.4% | LOX IMVI melanoma 18.3% | SK-MEL-2 melanoma 48.8% | EKVX NSCLC 24.8% | SN12C renal 27.4% | TK-10 renal 13.8% | ACHN renal 45.1% | CAKI-1 renal 40.8% | A498 renal 48.1% | CCRF-CEM leukemia 24.6%
active: HT29 colon -37% | U251 CNS -37.4% | SK-MEL-5 melanoma -80.2% | SK-MEL-28 melanoma -55.6% | MOLT-4 leukemia -10.7%

N#Cc1c(-c2ccccc2)nc(SCC(=O)N2CCN(c3ccccc3)CC2)[nH]c1=O
inactive: HCT-15 colon 107% | HT29 colon 117% | SNB-19 CNS 99.9% | U251 CNS 95.7% | PC-3 prostate 95.6% | SK-MEL-5 melanoma 103% | UACC-62 melanoma 106% | LOX IMVI melanoma 97% | SK-MEL-28 melanoma 116% | SK-MEL-2 melanoma 113% | SN12C renal 110% | UO-31 renal 87.6% | TK-10 renal 145% | ACHN renal 101% | CAKI-1 renal 97.7% | A498 renal 116% | CCRF-CEM leukemia 100%

C=CCn1cc(-c2nc3ccccc3s2)c2cc(-c3ccc4c5c(cccc35)C(=O)N(CCN3CCNCC3)C4=O)ccc21
inactive: HCT-15 colon 16.1% | HT29 colon 11% | SNB-19 CNS 90% | U251 CNS 95.2% | PC-3 prostate 65.2% | SK-MEL-5 melanoma 99.1% | UACC-62 melanoma 93.6% | LOX IMVI melanoma 77.6% | SK-MEL-28 melanoma 107% | SK-MEL-2 melanoma 99% | EKVX NSCLC 87.8% | SN12C renal 76.3% | UO-31 renal 80.7% | ACHN renal 67.4% | CAKI-1 renal 74% | A498 renal 98.9% | MOLT-4 leukemia 92.8%

Cc1cc(C2=NNC(=O)Cc3cc4c(cc32)OCCO4)cc(C)c1N
active: HT29 colon 7.97%
inactive: HCT-15 colon 31.7% | SNB-19 CNS 48% | U251 CNS 36.6% | PC-3 prostate 49.1% | SK-MEL-5 melanoma 10.2% | UACC-62 melanoma 44.1% | LOX IMVI melanoma 39.7% | SK-MEL-28 melanoma 42.3% | EKVX NSCLC 59.6% | SN12C renal 43.6% | UO-31 renal 40% | TK-10 renal 60.6% | ACHN renal 48.7% | CAKI-1 renal 40.4% | A498 renal 24.2% | MOLT-4 leukemia 52.2%

CN(CCCCCl)P(=O)(OCc1ccc([N+](=O)[O-])o1)C(F)(F)C[C@H](NC(=O)CNC(=O)c1ccc(N=[N+]=[N-])cc1)C(=O)NCCc1ccc(O)cc1 (stereo not given in full)
inactive: HCT-15 colon 103% | HT29 colon 86.3% | SNB-19 CNS 94.1% | U251 CNS 69.1% | PC-3 prostate 101% | SK-MEL-5 melanoma 91.3% | UACC-62 melanoma 59.7% | LOX IMVI melanoma 79.3% | SK-MEL-28 melanoma 63.9% | EKVX NSCLC 102% | SN12C renal 95.2% | UO-31 renal 84.7% | TK-10 renal 121% | ACHN renal 106% | CAKI-1 renal 105% | A498 renal 104% | MOLT-4 leukemia 74.7%

CN1CCN(Cc2ccc(NC(=O)c3cncc(C#Cc4cnc(N)c5ccncc45)c3)cc2C(F)(F)F)CC1
active: HT29 colon 9.95% | UACC-62 melanoma -28.8% | LOX IMVI melanoma -83.9% | SK-MEL-2 melanoma -25.2% | SN12C renal 6.05% | UO-31 renal 3.59% | ACHN renal 2.28% | CAKI-1 renal 4.48% | A498 renal -22.7%
inactive: HCT-15 colon 10.9% | SNB-19 CNS 51.3% | U251 CNS 37.3% | PC-3 prostate 25.5% | SK-MEL-5 melanoma 11.9% | EKVX NSCLC 13.9% | TK-10 renal 48.6% | CCRF-CEM leukemia 14.2% | MOLT-4 leukemia 16.6%

COc1cc(/C(C#N)=C/c2ccc3c(c2OC)OCO3)cc2c1OCO2
inactive: HCT-15 colon 33% | SNB-19 CNS 31.2% | U251 CNS 18.9% | PC-3 prostate 40.8% | SK-MEL-5 melanoma 36.9% | UACC-62 melanoma 18.5% | LOX IMVI melanoma 24.2% | SK-MEL-28 melanoma 45.7% | EKVX NSCLC 45.9% | SN12C renal 36.6% | UO-31 renal 41.7% | TK-10 renal 54.3% | ACHN renal 51.6% | CAKI-1 renal 42.9% | MOLT-4 leukemia 50.6%
active: HT29 colon 0.067% | A498 renal 8.92%

COc1ccc(C2=C(c3cc(OC)c(OC)c(OC)c3)C(=O)CC2)cc1
inactive: HCT-15 colon 24.2% | SNB-19 CNS 35.1% | U251 CNS 21.7% | PC-3 prostate 38.3% | UACC-62 melanoma 32.7% | LOX IMVI melanoma 19.6% | SK-MEL-28 melanoma 47.7% | EKVX NSCLC 40% | SN12C renal 26.4% | TK-10 renal 60.6% | ACHN renal 37.8% | CAKI-1 renal 53.5% | MOLT-4 leukemia 17.4%
active: HT29 colon -5.43% | SK-MEL-5 melanoma -33.6% | A498 renal -4.31%

COc1ccc(S(=O)(=O)n2cc(C(=O)C(=O)Nc3ccncc3)c3ccccc32)cc1F
inactive: HCT-15 colon 84.2% | HT29 colon 83.9% | SNB-19 CNS 78.9% | U251 CNS 77.4% | PC-3 prostate 79.8% | SK-MEL-5 melanoma 73.5% | UACC-62 melanoma 65.5% | LOX IMVI melanoma 70.2% | SK-MEL-28 melanoma 92.2% | EKVX NSCLC 39.5% | SN12C renal 73.7% | UO-31 renal 81.8% | TK-10 renal 102% | ACHN renal 66.7% | CAKI-1 renal 55.3% | A498 renal 73.4%

CCN(CC)CCC(CNc1ccnc2cc(Cl)ccc12)c1ccccc1 (stereo not given)
active: HT29 colon 7.02% | SK-MEL-5 melanoma -75.2%
inactive: HCT-15 colon 34.1% | SNB-19 CNS 92.5% | U251 CNS 50.7% | PC-3 prostate 56.5% | UACC-62 melanoma 57.6% | LOX IMVI melanoma 39% | SK-MEL-2 melanoma 56.2% | EKVX NSCLC 90% | SN12C renal 75.8% | UO-31 renal 15.2% | TK-10 renal 55.9% | ACHN renal 35.3% | CAKI-1 renal 43.4% | A498 renal 42.3% | CCRF-CEM leukemia 58.6% | MOLT-4 leukemia 50.7%

Cc1ccc(S(=O)(=O)/C(=C\c2ccc(Cl)cc2)C(=O)c2ccccc2)cc1
inactive: HCT-15 colon 100% | HT29 colon 123% | SNB-19 CNS 95.7% | U251 CNS 102% | PC-3 prostate 96.4% | SK-MEL-5 melanoma 103% | UACC-62 melanoma 101% | LOX IMVI melanoma 104% | SK-MEL-28 melanoma 100% | SN12C renal 98.9% | UO-31 renal 90.1% | TK-10 renal 124% | ACHN renal 109% | CAKI-1 renal 87.3% | A498 renal 99.4% | CCRF-CEM leukemia 97.7% | MOLT-4 leukemia 99.1%

COc1ccc(-c2ccc(C)n2-c2ccc(-c3nc4cc(Cl)ccc4s3)cc2)cc1
inactive: HCT-15 colon 105% | HT29 colon 100% | SNB-19 CNS 103% | U251 CNS 98.2% | PC-3 prostate 113% | SK-MEL-5 melanoma 97.9% | UACC-62 melanoma 85.2% | LOX IMVI melanoma 95.8% | SK-MEL-28 melanoma 125% | EKVX NSCLC 90.3% | SN12C renal 90.5% | UO-31 renal 85% | TK-10 renal 81.6% | ACHN renal 108% | CAKI-1 renal 79.9% | A498 renal 91.4%

COc1cccc(/C=C/C(=O)Nc2cc(OC)c3c(c2)OCO3)c1
inactive: HCT-15 colon 101% | HT29 colon 92.1% | SNB-19 CNS 96.7% | U251 CNS 91.3% | PC-3 prostate 97.8% | SK-MEL-5 melanoma 94.1% | UACC-62 melanoma 92% | LOX IMVI melanoma 95.8% | SK-MEL-28 melanoma 114% | EKVX NSCLC 92.4% | SN12C renal 93.8% | UO-31 renal 101% | TK-10 renal 98.4% | ACHN renal 102% | CAKI-1 renal 93.7% | A498 renal 69.5% | MOLT-4 leukemia 89.5%

COc1cc(-c2nn(-c3cccc(NC(=O)c4ccc(Cl)c(C(F)(F)F)c4)c3)cc2-c2ccncc2)ccc1Cl
inactive: HCT-15 colon 51.7% | HT29 colon 50.1% | SNB-19 CNS 66% | U251 CNS 32.5% | PC-3 prostate 18.6% | SK-MEL-5 melanoma 17.5% | UACC-62 melanoma 32.8% | LOX IMVI melanoma 32.2% | SK-MEL-28 melanoma 41.6% | SK-MEL-2 melanoma 18.9% | SN12C renal 57.3% | ACHN renal 39.1% | CAKI-1 renal 61.1% | A498 renal 11.8% | CCRF-CEM leukemia 12.4% | MOLT-4 leukemia 20.3%

COc1cccc(-c2cc3c(O)cc(C#N)cc3[nH]2)c1
inactive: HCT-15 colon 80.9% | HT29 colon 94.6% | SNB-19 CNS 93.1% | U251 CNS 85.3% | PC-3 prostate 81.8% | SK-MEL-5 melanoma 82.1% | UACC-62 melanoma 70.9% | LOX IMVI melanoma 92.4% | SK-MEL-28 melanoma 97.8% | EKVX NSCLC 77.8% | SN12C renal 66.1% | UO-31 renal 106% | TK-10 renal 97.9% | ACHN renal 87.6% | CAKI-1 renal 88.4% | A498 renal 71.7% | MOLT-4 leukemia 81.8%
